Source: PubChem BioAssay (NCATS)
Values joined by “and” are separate entries in the source; they are usually repeats but may differ in a detail not shown here. Equal entries are not always repeated. Results filed as inconclusive are left out. Active and inactive are the calls of the source. Calls come from the whole dose curve; as a rule, active = well fitted curve in the direction sought with a large enough effect; inconclusive = small, poorly fitted or top-dose-only effect, or another doubt; inactive = no such curve, though single readings can be large; an effect the other way counts as inactive or inconclusive.

Key:
NIH3T3 [1] = assay: Cytotoxic Profiling of Annotated Libraries Using Quantitative High-Throughput Screening (AID 1296008); details: Five cell lines viability, CellTiter-Glo ATP luminescence, 48-72 h; max response: stronger effect = lower value; note: nearly all actives have a fitted effect of over 60% in size; note: potency is the fitted concentration of half-maximal effect; for max response: % is set by controls: 0 for no effect and ±100 for the full control effect
Procedure, shortened: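 Cells exposed to compounds for 48 or 72 hr at 37 degrees Celsius. Viability read as ATP-coupled luminescence with CellTiter-Glo after 10 min at room temperature.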

HACAT = assay: qHTS assay to identify novel small-molecules to repurpose for Merkel cell carcinoma treatment (AID 1296009); details: MCC and control cell lines, CellTiter-Glo viability, 72 h; at 44.8 µM (top of the series) unless noted; note: nearly all actives have a fitted effect of over 60% in size
Procedure, shortened: (§1)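 Cells were incubated with compound for 72 hr at 37 degree celsius before CellTiter-Glo addition. Luminescence was normalized with no-cell wells as full cytotoxicity and DMSO as baseline.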

HEK293T [2] = assay: as above; details: MCC and control cell lines, CellTiter-Glo viability, 72 h; series mostly up to 44.8 µM
Procedure, shortened: as §1

C33A = assay: Primary qHTS to identify gynecologic anti-cancer compounds using libraries of approved drugs and bioactive compounds (AID 1345084); details: Gynecologic cancer cell panel viability, ATPlite luminescence, 48 h; series mostly up to 57.5 µM; note: nearly all actives have a fitted effect of over 55% in size; note: potency is the fitted concentration of half-maximal effect; for activity change, negative = cytotoxicity: % is set by controls: 0 for no effect and ±100 for the full control effect
Procedure, shortened: (§2)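 Cells, 1,000 per well, plated 16 h, then exposed 48 h at 37 C to compounds. Viability by ATPlite luminescence after 15 min at room temperature.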

CAOV3 = assay: as above; details: Gynecologic cancer cell panel viability, ATPlite luminescence, 48 h; series mostly up to 57.5 µM
Procedure, shortened: as §2

CASKI = assay: as above; details: Gynecologic cancer cell panel viability, ATPlite luminescence, 48 h; series mostly up to 57.5 µM
Procedure, shortened: as §2

Es-2 = assay: as above; details: Gynecologic cancer cell panel viability, ATPlite luminescence, 48 h; series mostly up to 57.5 µM
Procedure, shortened: as §2

HeLa = assay: as above; details: Gynecologic cancer cell panel viability, ATPlite luminescence, 48 h; series mostly up to 57.5 µM
Procedure, shortened: as §2

Hek293T [3] = assay: as above; details: Gynecologic cancer cell panel viability, ATPlite luminescence, 48 h, control line for the selectivity index; series mostly up to 57.5 µM
Procedure, shortened: as §2

JEG-3 = assay: as above; details: Gynecologic cancer cell panel viability, ATPlite luminescence, 48 h; series mostly up to 57.5 µM
Procedure, shortened: as §2

OV90 = assay: as above; details: Gynecologic cancer cell panel viability, ATPlite luminescence, 48 h; series mostly up to 57.5 µM
Procedure, shortened: as §2

PA-1 = assay: as above; details: Gynecologic cancer cell panel viability, ATPlite luminescence, 48 h; series mostly up to 57.5 µM
Procedure, shortened: as §2

NIH3T3 [4] = assay: qHTS assay to identify novel small-molecules to repurpose for Merkel cell carcinoma treatment (AID 1296009); details: MCC and control cell lines, CellTiter-Glo viability, 72 h; at 44.8 µM (top of the series) unless noted; note: nearly all actives have a fitted effect of over 60% in size
Procedure, shortened: as §1

O=C(O)[C@H]1CCCC[C@H]1C(=O)N1CCc2ccccc2[C@H]1CN1C(=O)c2ccccc2C1=O
inactive: max response (NIH3T3 [1]) 2.69% | outcome (HACAT) | Potency (HEK293T [2]) | Potency (C33A) | Potency (CAOV3) | Potency (CASKI) | Potency (Es-2) | Potency (HeLa) | Potency (Hek293T [3]) | Potency (JEG-3) | Potency (OV90) | Potency (PA-1)

CCc1nc(C(N)=O)c(Nc2ccc(N3CCC(N4CCN(C)CC4)CC3)c(OC)c2)nc1NC1CCOCC1
active: Potency (NIH3T3 [1]) 1.01 µM and 831 nM | Potency (CASKI) 7.08 µM | Potency (HeLa) 3.55 µM | Potency (PA-1) 2.24 µM
inactive: Potency (Es-2) | Potency (JEG-3) | Potency (OV90)

CC1=C2C(=O)C=C(CO)[C@@H]2[C@H]2OC(=O)[C@H](C)[C@@H]2[C@@H](O)C1
inactive: max response (NIH3T3 [1]) -3.32% | outcome (HACAT) | Potency (HEK293T [2]) | Potency (C33A) | Potency (CAOV3) | Potency (CASKI) | Potency (Es-2) | Potency (HeLa) | Potency (Hek293T [3]) | Potency (JEG-3) | Potency (OV90) | Potency (PA-1)

CC1CCC2(C(=O)OC3OC(COC4OC(CO)C(O)C(O)C4O)C(O)C(O)C3O)CCC3(C)C(=CCC4C5(C)CCC(O)C(C)(C(=O)O)C5CCC43C)C2C1(C)O (stereo not drawn)
inactive: outcome (NIH3T3 [1]) | outcome (HEK293T [2]) inactive [at 9.27 µM] | outcome (NIH3T3 [4]) inactive [at 9.27 µM] | activity change, negative = cytotoxicity (C33A) -3.16% [at 11.6 µM] | activity change, negative = cytotoxicity (CAOV3) 16.9% [at 11.6 µM] | activity change, negative = cytotoxicity (CASKI) 8.05% [at 11.6 µM] | activity change, negative = cytotoxicity (Es-2) 5.49% [at 11.6 µM] | activity change, negative = cytotoxicity (HeLa) -4.94% [at 11.6 µM] | activity change, negative = cytotoxicity (Hek293T [3]) 2.24% [at 11.6 µM] | activity change, negative = cytotoxicity (JEG-3) 10.5% [at 11.6 µM] | activity change, negative = cytotoxicity (OV90) 27% [at 11.6 µM] | activity change, negative = cytotoxicity (PA-1) -0.862% [at 11.6 µM]

CNc1nc(Nc2cnn([C@H]3CCN(C4COC4)C[C@@H]3F)c2Cl)ncc1C(F)(F)F
inactive: max response (NIH3T3 [1]) -26.9% | outcome (HACAT) | Potency (C33A) | Potency (CAOV3) | Potency (CASKI) | Potency (Es-2) | Potency (HeLa) | Potency (Hek293T [3]) | Potency (JEG-3) | Potency (OV90)

COc1cc(C/C(=C/NC(C)=O)N(CC(=O)Cc2ccccc2)C(C)=O)cc2c1OCO2
inactive: max response (NIH3T3 [1]) 2.9% | outcome (HACAT) inactive [at 17.4 µM] | Potency (HEK293T [2]) | Potency (C33A) | Potency (CAOV3) | Potency (CASKI) | Potency (Es-2) | Potency (HeLa) | Potency (Hek293T [3]) | Potency (JEG-3) | Potency (OV90) | Potency (PA-1)

CO[C@H]1C=C2C(CC[C@H](O[C@@H]3O[C@H](CO)[C@@H](O)[C@@H](O)[C@H]3O)C2(C)C)[C@]2(C)CC[C@]3(C)C([C@H](C)C(O)C(C=C(C)C)O[C@@H]4O[C@H](CO)[C@@H](O)[C@@H](O)[C@H]4O)CC[C@@]3(C)C12 (stereo partly drawn)
inactive: max response (NIH3T3 [1]) 3.68% | outcome (HACAT) inactive [at 9.27 µM] | outcome (HEK293T [2]) inactive [at 9.27 µM] | activity change, negative = cytotoxicity (C33A) -3.11% [at 11.6 µM] | activity change, negative = cytotoxicity (CAOV3) 7.91% [at 11.6 µM] | activity change, negative = cytotoxicity (CASKI) -4.92% [at 11.6 µM] | activity change, negative = cytotoxicity (Es-2) 2.74% [at 11.6 µM] | activity change, negative = cytotoxicity (HeLa) 0.609% [at 11.6 µM] | activity change, negative = cytotoxicity (Hek293T [3]) 12.3% [at 11.6 µM] | activity change, negative = cytotoxicity (JEG-3) -6.82% [at 11.6 µM] | activity change, negative = cytotoxicity (OV90) 5.72% [at 11.6 µM] | activity change, negative = cytotoxicity (PA-1) -0.818% [at 11.6 µM]

C[C@@H]1O[C@@H](O[C@H]2[C@H](O[C@H]3CC[C@@]4(C)C(CC[C@]5(C)C4CC=C4[C@@H]6CC(C)(C)CC[C@]6(C(=O)O)CC[C@]45C)[C@]3(C)CO)OC[C@H](O)[C@@H]2O)[C@H](O)[C@H](O[C@@H]2OC[C@@H](O)[C@H](O)[C@H]2O)[C@H]1O (stereo partly drawn)
inactive: max response (NIH3T3 [1]) -3.35% | outcome (HEK293T [2]) inactive [at 9.27 µM] | activity change, negative = cytotoxicity (C33A) -12% [at 11.6 µM] | activity change, negative = cytotoxicity (CAOV3) -8% [at 11.6 µM] | activity change, negative = cytotoxicity (CASKI) -1.75% [at 11.6 µM] | activity change, negative = cytotoxicity (Es-2) -1.5% [at 11.6 µM] | activity change, negative = cytotoxicity (HeLa) 14.3% [at 11.6 µM] | activity change, negative = cytotoxicity (Hek293T [3]) -9.01% [at 11.6 µM] | activity change, negative = cytotoxicity (JEG-3) -2.58% [at 11.6 µM] | activity change, negative = cytotoxicity (OV90) -5.88% [at 11.6 µM] | activity change, negative = cytotoxicity (PA-1) -2.5% [at 11.6 µM]

CC(CCC1(O)OC2CC3C4CCC5CC(O[C@@H]6O[C@H](CO)[C@@H](O)[C@H](O)[C@H]6O[C@@H]6OC[C@@H](O)[C@H](O)[C@H]6O)C(O)CC5(C)C4CCC3(C)C2C1C)CO[C@@H]1O[C@H](CO)[C@@H](O)[C@H](O)[C@H]1O (stereo partly drawn)
inactive: outcome (NIH3T3 [1]) | outcome (HACAT) inactive [at 9.27 µM] | outcome (HEK293T [2]) inactive [at 9.27 µM] | outcome (NIH3T3 [4]) inactive [at 9.27 µM] | activity change, negative = cytotoxicity (C33A) 4.8% [at 11.6 µM] | activity change, negative = cytotoxicity (CAOV3) 10.9% [at 11.6 µM] | activity change, negative = cytotoxicity (CASKI) 14.6% [at 11.6 µM] | activity change, negative = cytotoxicity (Es-2) -0.82% [at 11.6 µM] | activity change, negative = cytotoxicity (HeLa) -1.03% [at 11.6 µM] | activity change, negative = cytotoxicity (Hek293T [3]) -3.21% [at 11.6 µM] | activity change, negative = cytotoxicity (JEG-3) 4.38% [at 11.6 µM] | activity change, negative = cytotoxicity (OV90) -1.54% [at 11.6 µM] | activity change, negative = cytotoxicity (PA-1) 17.2% [at 11.6 µM]

CC(=O)O[C@@H]1C[C@]2(C)[C@@]3(CCC4[C@@]5(C)CC[C@H](O[C@@H]6O[C@H](C(=O)O)[C@@H](O)[C@H](O[C@@H]7O[C@H](CO)[C@H](O)[C@H](O)[C@H]7O[C@@H]7O[C@@H](C)[C@H](O)[C@@H](O)[C@H]7O[C@@H]7OC[C@](O)(CO)[C@H]7O)[C@H]6O[C@@H]6O[C@H](CO)[C@H](O)[C@H](O)[C@H]6O)C(C)(C)C5CC[C@]42C)O[C@@H](O)[C@]12C3CC(C)(C)[C@@H](OC(=O)/C=C/c1ccc(O)c(O)c1)[C@@H]2OC(=O)/C=C/c1ccccc1 (stereo partly drawn)
inactive: outcome (NIH3T3 [1]) | outcome (HACAT) inactive [at 9.27 µM] | outcome (HEK293T [2]) inactive [at 9.27 µM] | outcome (NIH3T3 [4]) inactive [at 9.27 µM] | activity change, negative = cytotoxicity (C33A) 8.85% [at 6.55 µM] | activity change, negative = cytotoxicity (CAOV3) 0.993% [at 6.55 µM] | activity change, negative = cytotoxicity (CASKI) 8% [at 6.55 µM] | activity change, negative = cytotoxicity (Es-2) -3.99% [at 6.55 µM] | activity change, negative = cytotoxicity (HeLa) 2.04% [at 6.55 µM] | activity change, negative = cytotoxicity (Hek293T [3]) 0.066% [at 6.55 µM] | activity change, negative = cytotoxicity (JEG-3) -2.17% [at 6.55 µM] | activity change, negative = cytotoxicity (OV90) -7.75% [at 6.55 µM] | activity change, negative = cytotoxicity (PA-1) 24% [at 6.55 µM]

COC(=O)c1ccc(O[C@@H]2O[C@H](CO)[C@@H](O)[C@H](O)[C@H]2O)c(OC)c1
inactive: outcome (NIH3T3 [1]) | outcome (HACAT) | Potency (HEK293T [2]) | outcome (NIH3T3 [4]) | Potency (C33A) | Potency (CAOV3) | Potency (CASKI) | Potency (Es-2) | Potency (HeLa) | Potency (Hek293T [3]) | Potency (JEG-3) | Potency (OV90) | Potency (PA-1)

C[C@H]1CC[C@@]2(OC1)O[C@H]1CC3C4CC=C5C[C@H](O)C[C@@H](O[C@@H]6O[C@@H](C)[C@H](O)[C@@H](O)[C@H]6O[C@@H]6O[C@@H](C)[C@H](O)[C@@H](O)[C@H]6O)[C@]5(C)C4CC[C@]3(C)[C@H]1[C@@H]2C (stereo partly drawn)
inactive: max response (NIH3T3 [1]) 0.342% | Potency (HEK293T [2]) | Potency (C33A) | Potency (CAOV3) | Potency (CASKI) | Potency (Es-2) | Potency (HeLa) | Potency (Hek293T [3]) | Potency (JEG-3) | Potency (OV90) | Potency (PA-1)
